# Screening data from PubChem.
# CYP2C9 activ: human CYP2C9 activators, primary screen, biochemical, luminescence. recombinant CYP2C9, luciferin-H conversion; hits give high values; factor 1 = untreated enzyme, 0 = blocked. activation factor at 5 µM. 96,000 compounds, 1.4% hits. AID 1024, 2008;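 active = activation factor of 2 or more for CYP2C9 at a 5 µM dose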;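 also: 0 = sulfaphenazole-blocked wells and 1 = vehicle-only wells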
# Target sequence (P11712 whole entry, looked up): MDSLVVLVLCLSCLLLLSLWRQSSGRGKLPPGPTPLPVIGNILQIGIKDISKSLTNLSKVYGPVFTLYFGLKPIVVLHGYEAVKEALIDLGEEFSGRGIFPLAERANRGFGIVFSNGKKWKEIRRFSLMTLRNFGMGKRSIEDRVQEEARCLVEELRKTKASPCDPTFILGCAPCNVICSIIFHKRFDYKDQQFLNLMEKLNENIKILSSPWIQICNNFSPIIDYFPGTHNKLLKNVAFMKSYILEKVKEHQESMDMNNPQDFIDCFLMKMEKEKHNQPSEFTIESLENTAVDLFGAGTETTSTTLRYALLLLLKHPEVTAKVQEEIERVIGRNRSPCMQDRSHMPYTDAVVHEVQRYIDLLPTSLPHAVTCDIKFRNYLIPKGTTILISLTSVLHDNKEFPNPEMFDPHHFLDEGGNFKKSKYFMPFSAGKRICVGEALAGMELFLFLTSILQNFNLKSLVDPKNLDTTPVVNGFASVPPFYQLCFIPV
# CYP2C19 activ: human CYP2C19 activators, primary screen, biochemical, luminescence | Cytochrome P450 2C19 (Homo sapiens), P33261 | activation factor at 5 µM | recombinant CYP2C19, luciferin-H EGE luminescence; hits give high values; 0 = fully inhibited enzyme, 1 = untreated enzyme | 96,000 tested, under 10 active;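 active = activation factor of at least 2 at 5 µM in the primary screen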;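 also: 0 = wells with 2.5 mM tranylcypromine and 1 = vehicle-only wells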
# CYP2C19 inhib: blockers of cytochrome P450 2C19 activity – biochemical, luminescence, ADME assay, primary screen; 96,000 compounds, 21% hits; CYP2C19 Supersomes, luciferin-H EGE luminescence, 30 min; AID 778, 2007; inhibition, % at 5 µM;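 active = CYP2C19 inhibition above a set limit at 5 µM in the primary screen, cut at about 50% in these data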;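 also: plate controls were negative control wells for no effect and 2.5 mM tranylcypromine positive control for full effect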
# CYP2C9 inh: blockers of cytochrome P450 2C9 activity – biochemical, luminescence, ADME assay, primary screen. P11712. CYP2C9 Supersomes, luciferin-H conversion. inhibition, % at 5 µM. 96,000 compounds, 20% hits;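 active = blocking of liver enzyme CYP2C9 beyond about 50% at 5 µM, limit read from the data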
# * hit, by the source's call. Most compounds without a hit are left out; they make up all but 31% or so of the library.
SMILES,CYP2C9 activ,CYP2C19 activ,CYP2C19 inhib,CYP2C9 inh
CCN(C(=O)CCS(=O)(=O)c1ccc(Br)cc1)c1ccc2c(c1)OCO2,0.9,0.3,67*,6
Cn1c(=O)c2c(ncn2CC(=O)N2CCc3ccccc3C2)n(C)c1=O,1.1,1.2,-19,-13
CN(C)S(=O)(=O)c1ccc(C(=O)OCC(=O)NC(=O)NCc2ccccc2)cc1,1.1,1.2,-17,-11
CC(=O)c1cc(CC=C(C)C)c(O)cc1O,0.2,0.7,32,80*
Cc1cccc2cc(CN(Cc3ccccc3)C(=O)c3cccc(F)c3)c(Cl)nc12,0.4,0.6,42,62*
CC1=NN(C(=O)Cc2ccccc2)C(O)(c2cccnc2)C1 (configuration not stated),1.1,1,4,-10
O=C(c1ccco1)N1CCN(C(=O)c2snc3ccc(Cl)cc23)CC1,0.5,0.8,18,49
Cn1c(CCN2CCCCC2)nc2cc(NS(=O)(=O)c3ccc(Cl)cc3)ccc21,1,0.8,17,0
COc1cccc(C2CC(=O)NC(SC)=C2C#N)c1 (configuration not stated),0.4,0.4,64*,62*
Cc1cc(Br)ccc1OCc1nc(-c2cccnc2)no1,1.1,0.6,40,-10
c1ccc(-c2nnc3sc(CN4CCC5(CC4)OCCO5)cn23)cc1,1.1,1.1,-7,-11
COc1cccc(Cn2c(NCc3cccnc3)nc3c2c(=O)n(C)c(=O)n3C)c1,0.6,0.9,13,35
CC(C(=O)Nc1ccc2c(c1)OCCO2)N1CCN(C(=O)c2ccco2)CC1 (configuration not stated),0.9,1.1,-8,10
CCOC(=O)C1=C(CSc2nc3ccccc3s2)NC(=O)NC1c1ccc(OC)cc1 (configuration not stated),0.5,0.4,60*,46
CCOC(=O)C(NC(C)=O)(Nc1ccc(F)cc1)C(F)(F)F (configuration not stated),0.9,0.4,63*,6
CC1CCCCN1S(=O)(=O)c1ccc(NC(=O)c2cccs2)cc1 (configuration not stated),0.3,0.4,56*,74*
NS(=O)(=O)c1ccc(NCc2cc(Cl)ccc2OCc2ccccc2F)cc1,0.7,0.9,7,28
Cc1ccc(-c2nc(CS(=O)CC(=O)NC3CCC(C)CC3)c(C)o2)cc1 (configuration not stated),0.1,0.3,67*,89*
COc1cc(CN/C(C)=C(\C#N)C(N)=O)cc(OC)c1OC,0.5,0.3,67*,51*
O=C(OCCNc1ncc(C(F)(F)F)cc1Cl)c1ccc(S(=O)(=O)N2CCOCC2)cc1,0.7,0.3,69*,27
COc1ccc(C(=O)CSc2nnc(C3CCCCC3)n2N)c(OC)c1,1.2,0.8,16,-20
Cc1ccc(S(=O)(=O)n2cc(-c3ccccc3)c(N)n2)cc1,0.1,0.5,52*,90*
CCN(CC)S(=O)(=O)c1ccc2oc(C(=O)NC3CCCc4ccccc43)c(C)c2c1 (configuration not stated),0.4,0.7,25,59*
CCCCOP(=O)(c1ccc(N(C)C)cc1)C(O)c1ccccc1F (configuration not stated),1,0.7,34,5
COc1ccc(S(=O)(=O)Cc2ccc(C(=O)N3CCN(C(=O)c4ccco4)CC3)o2)cc1,0.2,0.8,18,80*
SMILES,CYP2C9 activ,CYP2C19 activ,CYP2C19 inhib,CYP2C9 inh
Cc1ccc(C(=O)N2CCCC(c3nc4c(nnn4Cc4ccccc4)c(=O)[nH]3)C2)cc1 (configuration not stated),0.5,0.9,10,47
CCOC(=O)N1CCC(NC(=O)CCc2nc(-c3ccccc3F)no2)CC1,0.4,0.4,60*,59*
CCn1c(SCc2ccccc2)nnc1C1CCN(S(=O)(=O)c2ccc(OC)cc2)CC1,2*,0.8,20,-105
N#Cc1c(C(F)(F)F)cc(C2CC2)[nH]c1=O,1.1,1,-1,-14
CCNC(=S)N/N=C/c1ccc(OCC(=O)Nc2ccc(C)cc2)cc1,1,1,2,2
OC(COc1ccc(Cl)c2ccccc12)CN1CCN(c2ccccn2)CC1 (configuration not stated),0.4,0.1,92*,59*
O=C(CCc1ccccc1)Nc1ccc(Cl)cn1,1.1,0.5,47,-12
CCc1nnc(NC(=O)CSc2ncc(-c3ccccc3)n2CC)s1,0.3,0.2,76*,72*
O=C(COC(=O)CNC(=O)C12CC3CC(CC(C3)C1)C2)Nc1ccccc1,1,0.9,8,3
Cn1ncc(C#N)c1/N=C/N1CCCC1,1,1,-2,1
O=C(CCS(=O)(=O)c1ccc(Cl)cc1)OCC(=O)N1CCCCC1,0.9,0.9,9,6
Cc1cc(Cl)ccc1NC(=O)NC1CCN(S(=O)(=O)c2ccc(F)cc2)CC1,1,0.9,6,-1
Cc1nc(-c2coc3cc(OCC(=O)O)ccc3c2=O)cs1,1.1,0.5,47,-5
Cc1ccc(C)c(C(=O)c2c(C)nc3sccn23)c1,0.5,0.1,95*,50
CCCn1c(N)c(C(=O)CSc2nnc(C)n2Cc2ccccc2)c(=O)n(C)c1=O,0.6,0.8,21,36
COc1cccc(Nc2ncnc3c2cnn3C)c1,1.1,1,2,-12
COCc1cc(C)nc2sc3c(=O)oc(C)nc3c12,1,1.1,-14,-2
O=C(CN1C(=O)CSc2ccccc21)Nc1ccccc1C(=O)N1CCOCC1,0.9,0.9,8,6
CCC(C)(C)NC(=O)C(c1ccco1)N(C(=O)c1csnn1)c1cccc(F)c1 (configuration not stated),1.1,0.9,13,-10
CC(=O)Nc1ccc(OC(F)(F)C(F)C(F)(F)F)c(NC(C)=O)c1 (configuration not stated),1.1,1.2,-16,-15
CCCCCCOC(=O)Sc1nc2ccccc2o1,0.3,0.5,52*,65*
COc1ccc(C(=O)N2CCN=C2SCc2cccnc2)cc1OC,0.9,0.2,83*,7
COc1ccc(S(=O)(=O)N2CCC(C(=O)N3CCc4ccccc4C3)CC2)cc1,2.8*,0.5,47,-177
CC1=C(C(=O)OCc2ccccc2)C(c2ccccc2OC(F)F)NC(=O)N1 (configuration not stated),0.9,0.6,44,15
Cc1csc(NC(=O)C2CCCN(S(=O)(=O)c3ccc4c(c3)oc(=O)n4C)C2)n1 (configuration not stated),0.5,0.5,52*,49
Cc1cccc(C)c1NC(=S)NN(Cc1ccccc1)c1ccccc1,0.9,0.6,45,10
CN(C)CCNC(=O)COc1cccc(Cl)c1,0.4,0.3,72*,56*
CN(C)CCNC(=O)c1cc2ccccc2oc1=O,1.2,1.2,-17,-19
COC(=O)[C@H](CCSC)NC(=O)Nc1ccc(C)cc1C,0.8,0.5,52*,24
